Only a selection was taken, and hits are over-represented in it overall.
Tg IFNy HTS = T. gondii growth inhibition under IFN-gamma | Toxoplasma gondii growth in IFN-gamma-treated host cells; active compounds read low | 69,000 compounds, 3.8% hits | activity change, negative = inhibition, % (test concentration not listed); in the data active = activity change below about -70%, passing the limit was not always enough;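 also: host cells are HeLa cells infected with Toxoplasma gondii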
* = called active by the depositor; i = inactive; ! = a repeat was not active.

SMILES | Tg IFNy HTS
COc1ccccc1C(=O)Nc1ccc(-c2nc(Cn3cc(C)cn3)c(C)o2)cc1 | 15
O=C(NC(c1nccs1)C1CCCN(Cc2cccc(F)c2)C1)c1ccccc1 (stereo not given) | 20
CC(NC(=O)Cc1cc(F)cc(F)c1)C(=O)NC(C(=O)OC(C)(C)C)c1ccccc1 (stereo not given) | 18
CCS(=O)(=O)N1CCC2(CC1)COCCN(c1cccnc1)C2 | 4
CN(C)C(=O)c1ccc(-c2cccc(-c3nc(C(=O)NC4CCCCC4)cc4c3[C@H](CCO)N([S@@](=O)C(C)(C)C)C4)c2)cc1 | -48
Fc1ccc(CN2CCc3ncnc(N4CCCC4)c3CC2)cc1 | -48
CC(=O)N1CCc2c([nH]c3ccccc23)C12C(=O)N(C)c1ccccc12 (stereo not given) | 492
CC(C)CN1CC(C(=O)NCCS(=O)(=O)N2CCCC2)CC1=O (stereo not given) | 0
CC(C)(C)C(=O)Nc1cc(C(F)(F)F)ccc1N1CCC(C(F)(F)F)CC1 | -97*
COCCC(=O)c1cc(-c2cnc(-c3cccnc3)nc2)cn1C | -39
O=C(COCc1ccccc1)NCc1cnn2ccccc12 | -30
Cc1ccc(-c2nc(C(=O)Nc3ccc4c(c3)OCCO4)c3n2CCCCC3)cc1 | -94*
O=C(c1cc(CN2CCC(O)CC2)on1)N1CCCC1c1ccc(F)cc1 (stereo not given) | 7
COc1ccccc1CN(Cc1cn[nH]c1-c1ccc(F)cc1)C1CC1 | 3
CCOc1ccccc1-c1noc(-c2nnn(Cc3nc(-c4ccc(C)cc4)oc3C)c2C)n1 | -17
COC(=O)[C@H]1CN(C(=O)c2c[nH]n3c(=O)cc(C)nc23)C[C@@H]1c1ccc(F)cc1 | -9
COCCN1CCCC(O)(CN2CCN(c3cnccn3)CC2)C1=O (stereo not given) | 5
CCC(=O)Nc1cccc(-c2cn3ccc(C)cc3n2)c1 | -12
CC(C)Oc1ccc(C2NC(=O)c3ccccc3O2)cc1 (stereo not given) | -98*
CCc1c(C)c2ccc(OCC(=O)OC(C)C)c(C)c2oc1=O | 37
Cn1ccc2c(-c3ccc(C(=O)O)cn3)ccnc21 | 12
COc1ccc(CCC(=O)N2CCC[C@@H]2C(=O)NCCc2csc(-c3ccccc3)n2)cc1 | 17
CC(C)NC(=O)N1CCC2(CC1)c1ncc(-c3ccnn3C)n1CCN2C | -89*
Cc1ccc(NC(=O)c2c(O)c3cccnc3n(-c3cccc(F)c3)c2=O)cc1 | 54
Cc1oc(C2CCN(S(=O)(=O)CCc3ccccc3)CC2)nc1C(=O)N(C)C | 54
SMILES | Tg IFNy HTS
Cc1ccc(S(=O)(=O)N2CCC3(CCCN(CC4CCOCC4)C3)C2)cc1 (stereo not given) | 26
Cc1c(Cl)cccc1NC(=O)c1c(O)c2ccccc2[nH]c1=O | 303
CN(C)CCNC(=O)c1cc(-c2cnc(-c3cccc(F)c3)nc2)cn1C | -95*
COc1ccccc1CNC(=O)c1cc2cc(S(=O)(=O)N(C)C)ccc2n1Cc1ccncc1 | 1
CN(C)C(=O)c1cc2cc(NS(=O)(=O)NCc3ccccc3)ccc2s1 | 4
O=C(c1cc2n(n1)CCN(Cc1ccc3nonc3c1)C2)N1CCCC1 | -3
O=C(Nc1ccccc1F)c1c(O)c2cccnc2n(-c2cccc(F)c2)c1=O | 25
FC(F)(F)C1CN(c2nc(-c3ccccc3)cs2)CCO1 (stereo not given) | 7
COc1ccc(CN2CC3CC(C(=O)N4CCOCC4)C(C2)O3)cc1 (stereo not given) | -4
Cn1c(=O)c(-c2nc(-c3ccc(Cl)c(F)c3)no2)c(O)c2ccccc21 | -22
COCCC(=O)c1nc2c(o1)CN(Cc1ccccc1)C2 | 1
Cc1c2oc3c(C)ccc(C(=O)OC(C)C4NC(=O)C(C(C)C)N(C)C(=O)CN(C)C(=O)C5CCCN5C(=O)C(C(C)C)NC4=O)c3nc-2c(C(=O)OC(C)C2NC(=O)C(C(C)C)N(C)C(=O)CN(C)C(=O)C3CCCN3C(=O)C(C(C)C)NC2=O)c(N)c1=O (stereo not given) | -83*
CNC(=O)c1ccc(Nc2ncc(C(F)(F)F)c(NCc3nccnc3N(C)S(C)(=O)=O)n2)cc1 | -85*
C=CCOc1ccc(CNc2ccc3[nH]c(=O)[nH]c3c2)cc1OC | -9
COc1cc2nccc(Oc3ccc(NC(=O)Nc4ccc(F)cc4F)c(F)c3)c2cc1OC | -75*
COC(=O)c1sc2ccccc2c1Cl | 8
O=C(CCC1Nc2c3ccccc3nc(=S)n2C1=O)NCc1ccc(Cl)cc1 (stereo not given) | 0
COCCN1CCc2nc(SCc3nc(-c4ccc(OC)c(OC)c4)oc3C)[nH]c(=O)c2C1 | 22
COc1ccc(-c2nc3c(s2)CN(C(=O)Nc2cccc(SC)c2)CC3)cc1 | -116*
O=C(O)c1cc([N+](=O)[O-])ccc1NCCCc1ccccc1 | 30
Cc1ccc(N2C(=O)CC(Sc3ccccn3)C2=O)cc1 (stereo not given) | -11
c1ccc(-c2nnn3c2COC(CNCc2nccs2)C3)cc1 (stereo not given) | 8
O=C(O)c1ccc2c(c1)nc(Nc1cccc(Cl)c1)c1ccncc12 | -73*
CCOC(=O)c1nc(Nc2ccc(OC)c(OC)c2)c2ccccc2n1 | 18
CC(C)NC(=O)[C@H]1CCS(=O)(=O)[C@H]2CN(C(=O)Nc3ccccc3)C[C@@H]12 | -19
SMILES | Tg IFNy HTS
CCCN1C(=O)CCc2cc(NC(=O)c3cc4ccccc4[nH]3)ccc21 | 25
COCC(=O)N1CCc2c([nH]c3ccccc23)C1c1ccc(Cl)cc1 (stereo not given) | -16
CC(C)NCC(O)COc1cccc2ccccc12 (stereo not given) | -5
Cc1nc(-c2cccc(F)c2)sc1CCNC(=O)COc1ccc(Cl)cc1 | -21
CSc1ccc(NC(=O)N2CCC(c3nc(C(=O)N4CCCC4)c(C)o3)CC2)cc1 | -84*
COc1c(C)c2c(c(O)c1C/C=C(/C)CCC(=O)O)C(=O)OC2 | -77*
Cc1cnc(N2C[C@@H](c3ccccc3)[C@@]3(CCNC3=O)C2)nc1 | -42
COc1nc(OC)nc(-c2c[nH]c3ccc(C)cc23)n1 | -87*
Cc1cc(N2CCCN(Cc3cnc(N(C)C)s3)CC2)ccn1 | -1
Cc1ccc(C(=O)N2C[C@H](Oc3cccnc3)[C@@H]3OCCC[C@@H]32)s1 | -3
O=C(Nc1ccccc1Cl)c1c(O)c2ccccc2[nH]c1=O | 23
Cn1ncc(C(=O)Sc2ccc(Cl)cc2)c1-n1cccc1 | -94*
CCSc1nsc(NC(=O)CN2CCC(Oc3cccc(F)c3)CC2)n1 | 12
CN(CC1Cc2ccccc2O1)c1ccc(-c2nccn2C)nn1 (stereo not given) | i
CC(C)Oc1ncnc2c1CCN(S(=O)(=O)C1CC1)CC2 | -26
C[C@@]12CCC3[C@@](CC[C@@H]4[C@](C)(C(=O)O)CCC[C@@]34C)(CC1=O)C2 (stereo not given in full) | -5
CN(C)c1nc(N(C)C)nc(N2CC(=O)N(c3ccc(Cl)c(Cl)c3)C2=N)n1 | 17
Cc1oc(-c2ccccc2)nc1CN1C(=O)C(O)(c2cccc(F)c2)c2ccccc21 (stereo not given) | -105*
O=C(NCc1cccc(O)c1)Nc1nc(-c2ccncc2)cs1 | -74*
O=C(C1CC1)N1CCC2(CC1)CNCc1ccccc12 | 1
